Results as given in paper PMC7862700, “An all-to-all approach to the identification of sequence-specific readers for epigenetic DNA modifications on cytosine”.

How the values were obtained:
Assay in all cases: DAPPL (digital affinity profiling via proximity ligation, sequencing); 10 mM Tris-HCl pH 7.5, 50 mM NaCl, 1 mM DTT, 4% glycerol, room temperature, 30 min; GST-TFs on glutathione beads, 16-mer random dsDNA library, 0.1% formaldehyde crosslink after washing; high values mean tight binding
Conditions in all cases: protein: recombinant; tags: N-terminal GST; dsDNA, one strand shown
FLI1 = target: T1, FLI1 (Homo sapiens, UniProt Q01543 1-452)
T1 sequence: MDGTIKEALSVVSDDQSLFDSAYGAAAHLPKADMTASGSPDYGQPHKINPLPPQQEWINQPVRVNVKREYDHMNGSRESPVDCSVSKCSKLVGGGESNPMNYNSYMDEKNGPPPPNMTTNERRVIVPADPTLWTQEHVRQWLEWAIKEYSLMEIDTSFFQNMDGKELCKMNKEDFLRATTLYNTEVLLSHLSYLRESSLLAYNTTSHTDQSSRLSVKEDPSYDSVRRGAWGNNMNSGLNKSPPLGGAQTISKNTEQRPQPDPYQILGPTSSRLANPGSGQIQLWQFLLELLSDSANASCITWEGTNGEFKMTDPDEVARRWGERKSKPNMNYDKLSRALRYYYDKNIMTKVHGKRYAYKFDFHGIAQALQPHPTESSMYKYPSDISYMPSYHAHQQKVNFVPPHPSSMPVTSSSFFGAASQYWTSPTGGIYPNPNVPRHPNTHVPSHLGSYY
Summary of the method: (§1)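 Each value of binding signal is a hexamer's read frequency for a factor divided by the same hexamer's frequency in the tag-only sample. Barcoded, bead-captured GST fusions of human transcription factors made in yeast were pooled with that sample and incubated with 200 nmole of a random double-stranded 16-mer DNA library in Tris/NaCl/DTT/glycerol buffer at room temperature for 30 min. Washing, 0.1% formaldehyde crosslinking, proximity ligation, PCR and Illumina NextSeq500 sequencing followed.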

ELK1 = target: T2, ELK1 (Homo sapiens, UniProt P19419 1-428)
T2 sequence: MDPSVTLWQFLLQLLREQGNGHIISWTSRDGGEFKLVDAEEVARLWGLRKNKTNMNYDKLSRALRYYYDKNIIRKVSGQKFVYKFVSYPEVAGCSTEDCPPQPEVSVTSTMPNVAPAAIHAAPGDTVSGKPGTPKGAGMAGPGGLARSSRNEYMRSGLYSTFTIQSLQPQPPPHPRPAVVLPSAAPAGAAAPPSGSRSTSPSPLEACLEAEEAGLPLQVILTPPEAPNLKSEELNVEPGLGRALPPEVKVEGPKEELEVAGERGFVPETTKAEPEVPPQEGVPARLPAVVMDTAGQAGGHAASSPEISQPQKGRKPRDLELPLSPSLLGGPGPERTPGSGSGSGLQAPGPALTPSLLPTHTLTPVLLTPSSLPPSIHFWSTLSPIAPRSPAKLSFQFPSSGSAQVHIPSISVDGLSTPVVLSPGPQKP
Summary of the method: as §1

GABPA = target: T3, GABPA (Homo sapiens, UniProt Q06546 1-454)
T3 sequence: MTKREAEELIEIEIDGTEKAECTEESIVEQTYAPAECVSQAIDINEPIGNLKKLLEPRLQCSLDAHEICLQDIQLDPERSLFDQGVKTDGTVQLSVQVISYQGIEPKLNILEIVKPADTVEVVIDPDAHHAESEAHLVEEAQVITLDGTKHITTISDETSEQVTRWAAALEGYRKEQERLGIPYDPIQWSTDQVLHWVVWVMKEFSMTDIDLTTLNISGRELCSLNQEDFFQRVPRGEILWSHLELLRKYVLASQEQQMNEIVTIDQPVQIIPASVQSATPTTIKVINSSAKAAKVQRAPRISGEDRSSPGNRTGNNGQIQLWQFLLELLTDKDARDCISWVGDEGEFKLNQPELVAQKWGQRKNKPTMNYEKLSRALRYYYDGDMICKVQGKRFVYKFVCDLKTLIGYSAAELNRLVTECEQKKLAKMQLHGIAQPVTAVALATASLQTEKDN
Summary of the method: as §1

ERG = target: T4, ERG (Homo sapiens, UniProt P11308 1-479)
T4 sequence: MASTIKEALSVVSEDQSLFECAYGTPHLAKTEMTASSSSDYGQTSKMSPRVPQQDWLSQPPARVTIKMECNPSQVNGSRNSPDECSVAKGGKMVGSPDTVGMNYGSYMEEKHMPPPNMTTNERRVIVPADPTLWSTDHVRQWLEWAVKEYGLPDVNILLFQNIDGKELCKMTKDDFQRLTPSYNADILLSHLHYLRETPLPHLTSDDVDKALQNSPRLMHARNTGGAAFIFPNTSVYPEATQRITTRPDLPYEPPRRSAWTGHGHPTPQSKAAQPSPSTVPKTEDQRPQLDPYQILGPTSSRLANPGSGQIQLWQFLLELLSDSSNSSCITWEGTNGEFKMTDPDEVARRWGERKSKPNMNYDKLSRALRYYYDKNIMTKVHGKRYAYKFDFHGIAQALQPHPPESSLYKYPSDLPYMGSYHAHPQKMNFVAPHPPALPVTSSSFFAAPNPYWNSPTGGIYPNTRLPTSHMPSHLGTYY
Summary of the method: as §1

ELF1 = ELF1 (Homo sapiens, UniProt P32519 1-619)
Chain of ELF1 (P32519 whole entry): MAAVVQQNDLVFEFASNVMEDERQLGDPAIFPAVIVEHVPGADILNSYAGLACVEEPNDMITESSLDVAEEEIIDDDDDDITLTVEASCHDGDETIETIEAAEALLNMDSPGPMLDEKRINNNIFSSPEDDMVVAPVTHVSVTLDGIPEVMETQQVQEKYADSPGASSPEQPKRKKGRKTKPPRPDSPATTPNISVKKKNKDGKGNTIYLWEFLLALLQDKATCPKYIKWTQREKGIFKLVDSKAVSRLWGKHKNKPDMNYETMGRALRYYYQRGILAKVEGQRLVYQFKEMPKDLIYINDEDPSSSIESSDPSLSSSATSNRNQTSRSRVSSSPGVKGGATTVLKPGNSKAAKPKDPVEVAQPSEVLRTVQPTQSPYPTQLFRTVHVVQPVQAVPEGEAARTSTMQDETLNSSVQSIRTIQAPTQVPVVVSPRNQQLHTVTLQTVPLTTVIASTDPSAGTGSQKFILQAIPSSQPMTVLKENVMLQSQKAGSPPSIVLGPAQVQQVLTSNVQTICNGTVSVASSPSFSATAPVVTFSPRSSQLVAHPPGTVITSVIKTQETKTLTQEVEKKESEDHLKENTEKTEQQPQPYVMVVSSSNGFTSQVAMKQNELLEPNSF
Summary of the method: as §1

EHF = target: T5, EHF (Homo sapiens, UniProt Q9NZC4 1-300)
T5 sequence: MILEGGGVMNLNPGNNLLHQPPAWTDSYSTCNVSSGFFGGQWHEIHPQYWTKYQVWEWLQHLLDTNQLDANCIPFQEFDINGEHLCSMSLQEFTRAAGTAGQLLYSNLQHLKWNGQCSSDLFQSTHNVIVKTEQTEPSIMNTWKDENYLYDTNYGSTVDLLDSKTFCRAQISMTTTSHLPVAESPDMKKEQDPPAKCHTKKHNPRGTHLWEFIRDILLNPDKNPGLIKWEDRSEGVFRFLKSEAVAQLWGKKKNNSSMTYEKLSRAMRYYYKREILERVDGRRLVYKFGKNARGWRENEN
Summary of the method: as §1

SPI1 = SPI1 (Homo sapiens, UniProt P17947 1-270)
Summary of the method: as §1

SPIB = SPIB (Homo sapiens, UniProt Q01892 1-262)
Chain of SPIB (Q01892 whole entry): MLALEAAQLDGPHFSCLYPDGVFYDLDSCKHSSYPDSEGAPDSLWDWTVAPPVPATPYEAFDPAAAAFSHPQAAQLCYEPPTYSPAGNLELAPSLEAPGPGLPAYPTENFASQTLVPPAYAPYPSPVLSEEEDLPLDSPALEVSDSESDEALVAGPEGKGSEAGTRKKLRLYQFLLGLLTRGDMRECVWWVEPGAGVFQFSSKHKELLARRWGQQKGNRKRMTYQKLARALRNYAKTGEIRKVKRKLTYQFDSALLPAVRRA
Summary of the method: as §1

ELK3 = target: T6, ELK3 (Homo sapiens, UniProt P41970 1-407)
T6 sequence: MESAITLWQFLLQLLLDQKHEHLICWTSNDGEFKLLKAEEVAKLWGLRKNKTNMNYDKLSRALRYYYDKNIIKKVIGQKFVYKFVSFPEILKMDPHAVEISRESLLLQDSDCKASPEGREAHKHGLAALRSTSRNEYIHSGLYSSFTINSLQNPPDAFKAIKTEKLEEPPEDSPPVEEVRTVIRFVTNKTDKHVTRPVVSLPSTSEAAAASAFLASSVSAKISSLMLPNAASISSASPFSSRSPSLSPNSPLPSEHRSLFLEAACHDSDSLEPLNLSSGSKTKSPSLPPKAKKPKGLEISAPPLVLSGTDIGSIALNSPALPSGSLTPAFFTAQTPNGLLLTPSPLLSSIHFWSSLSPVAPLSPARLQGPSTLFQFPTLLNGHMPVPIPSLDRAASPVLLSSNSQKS
Summary of the method: as §1

Sequence	binding signal (FLI1)	binding signal (ELK1)	binding signal (GABPA)	binding signal (ERG)	binding signal (ELF1)	binding signal (EHF)	binding signal (SPI1)	binding signal (SPIB)	binding signal (ELK3)
CCCTAA	1.16 fold enrichment (6-mer frequency, TF over GST control)	1.19 fold enrichment (6-mer frequency, TF over GST control)	1.15 fold enrichment (6-mer frequency, TF over GST control)	1.17 fold enrichment (6-mer frequency, TF over GST control)	1.25 fold enrichment (6-mer frequency, TF over GST control)	1.24 fold enrichment (6-mer frequency, TF over GST control)	1.2 fold enrichment (6-mer frequency, TF over GST control)	1.29 fold enrichment (6-mer frequency, TF over GST control)	1.28 fold enrichment (6-mer frequency, TF over GST control)
AGACTT	1.09 fold enrichment (6-mer frequency, TF over GST control)	1.04 fold enrichment (6-mer frequency, TF over GST control)	1.03 fold enrichment (6-mer frequency, TF over GST control)	1.09 fold enrichment (6-mer frequency, TF over GST control)	1.01 fold enrichment (6-mer frequency, TF over GST control)	1.08 fold enrichment (6-mer frequency, TF over GST control)	1.09 fold enrichment (6-mer frequency, TF over GST control)	1.04 fold enrichment (6-mer frequency, TF over GST control)	–
AACTTG	1.26 fold enrichment (6-mer frequency, TF over GST control)	1.2 fold enrichment (6-mer frequency, TF over GST control)	1.18 fold enrichment (6-mer frequency, TF over GST control)	1.11 fold enrichment (6-mer frequency, TF over GST control)	1.21 fold enrichment (6-mer frequency, TF over GST control)	1.14 fold enrichment (6-mer frequency, TF over GST control)	1.15 fold enrichment (6-mer frequency, TF over GST control)	1.19 fold enrichment (6-mer frequency, TF over GST control)	1.08 fold enrichment (6-mer frequency, TF over GST control)
TGATTC	1.12 fold enrichment (6-mer frequency, TF over GST control)	1.09 fold enrichment (6-mer frequency, TF over GST control)	1.1 fold enrichment (6-mer frequency, TF over GST control)	1.08 fold enrichment (6-mer frequency, TF over GST control)	1.1 fold enrichment (6-mer frequency, TF over GST control)	1.12 fold enrichment (6-mer frequency, TF over GST control)	1.06 fold enrichment (6-mer frequency, TF over GST control)	1.17 fold enrichment (6-mer frequency, TF over GST control)	1.02 fold enrichment (6-mer frequency, TF over GST control)
ATTAAG	1.04 fold enrichment (6-mer frequency, TF over GST control)	1.07 fold enrichment (6-mer frequency, TF over GST control)	1.09 fold enrichment (6-mer frequency, TF over GST control)	1.01 fold enrichment (6-mer frequency, TF over GST control)	1.08 fold enrichment (6-mer frequency, TF over GST control)	1.04 fold enrichment (6-mer frequency, TF over GST control)	1.03 fold enrichment (6-mer frequency, TF over GST control)	1.06 fold enrichment (6-mer frequency, TF over GST control)	–
CCGAAA	1.25 fold enrichment (6-mer frequency, TF over GST control)	1.23 fold enrichment (6-mer frequency, TF over GST control)	1.33 fold enrichment (6-mer frequency, TF over GST control)	1.2 fold enrichment (6-mer frequency, TF over GST control)	1.25 fold enrichment (6-mer frequency, TF over GST control)	1.22 fold enrichment (6-mer frequency, TF over GST control)	1.21 fold enrichment (6-mer frequency, TF over GST control)	1.26 fold enrichment (6-mer frequency, TF over GST control)	–
TCCTTA	1.6 fold enrichment (6-mer frequency, TF over GST control)	1.38 fold enrichment (6-mer frequency, TF over GST control)	1.57 fold enrichment (6-mer frequency, TF over GST control)	1.55 fold enrichment (6-mer frequency, TF over GST control)	1.66 fold enrichment (6-mer frequency, TF over GST control)	1.71 fold enrichment (6-mer frequency, TF over GST control)	1.78 fold enrichment (6-mer frequency, TF over GST control)	1.7 fold enrichment (6-mer frequency, TF over GST control)	1.4 fold enrichment (6-mer frequency, TF over GST control)
AATCAG	1.1 fold enrichment (6-mer frequency, TF over GST control)	1.05 fold enrichment (6-mer frequency, TF over GST control)	1.19 fold enrichment (6-mer frequency, TF over GST control)	1.07 fold enrichment (6-mer frequency, TF over GST control)	1.1 fold enrichment (6-mer frequency, TF over GST control)	1.02 fold enrichment (6-mer frequency, TF over GST control)	1.04 fold enrichment (6-mer frequency, TF over GST control)	1.19 fold enrichment (6-mer frequency, TF over GST control)	–
GTATAA	1.02 fold enrichment (6-mer frequency, TF over GST control)	1.21 fold enrichment (6-mer frequency, TF over GST control)	1.06 fold enrichment (6-mer frequency, TF over GST control)	1.06 fold enrichment (6-mer frequency, TF over GST control)	1.06 fold enrichment (6-mer frequency, TF over GST control)	1.09 fold enrichment (6-mer frequency, TF over GST control)	1.12 fold enrichment (6-mer frequency, TF over GST control)	1.19 fold enrichment (6-mer frequency, TF over GST control)	–
CTGGAC	1.16 fold enrichment (6-mer frequency, TF over GST control)	1.07 fold enrichment (6-mer frequency, TF over GST control)	1.17 fold enrichment (6-mer frequency, TF over GST control)	1.13 fold enrichment (6-mer frequency, TF over GST control)	1.12 fold enrichment (6-mer frequency, TF over GST control)	1.13 fold enrichment (6-mer frequency, TF over GST control)	1.08 fold enrichment (6-mer frequency, TF over GST control)	1.05 fold enrichment (6-mer frequency, TF over GST control)	–
ATAGCT	1.13 fold enrichment (6-mer frequency, TF over GST control)	1.08 fold enrichment (6-mer frequency, TF over GST control)	1.2 fold enrichment (6-mer frequency, TF over GST control)	1.07 fold enrichment (6-mer frequency, TF over GST control)	1.19 fold enrichment (6-mer frequency, TF over GST control)	1.25 fold enrichment (6-mer frequency, TF over GST control)	1.17 fold enrichment (6-mer frequency, TF over GST control)	1.09 fold enrichment (6-mer frequency, TF over GST control)	–
GCATTC	1.15 fold enrichment (6-mer frequency, TF over GST control)	1.16 fold enrichment (6-mer frequency, TF over GST control)	1.18 fold enrichment (6-mer frequency, TF over GST control)	1.12 fold enrichment (6-mer frequency, TF over GST control)	1.13 fold enrichment (6-mer frequency, TF over GST control)	1.07 fold enrichment (6-mer frequency, TF over GST control)	1.15 fold enrichment (6-mer frequency, TF over GST control)	1.12 fold enrichment (6-mer frequency, TF over GST control)	1.03 fold enrichment (6-mer frequency, TF over GST control)
GATTTG	1.24 fold enrichment (6-mer frequency, TF over GST control)	1.16 fold enrichment (6-mer frequency, TF over GST control)	1.22 fold enrichment (6-mer frequency, TF over GST control)	1.11 fold enrichment (6-mer frequency, TF over GST control)	1.12 fold enrichment (6-mer frequency, TF over GST control)	1.11 fold enrichment (6-mer frequency, TF over GST control)	1.08 fold enrichment (6-mer frequency, TF over GST control)	1.12 fold enrichment (6-mer frequency, TF over GST control)	–
TGGTCC	1.25 fold enrichment (6-mer frequency, TF over GST control)	1.23 fold enrichment (6-mer frequency, TF over GST control)	1.18 fold enrichment (6-mer frequency, TF over GST control)	1.26 fold enrichment (6-mer frequency, TF over GST control)	1.35 fold enrichment (6-mer frequency, TF over GST control)	1.26 fold enrichment (6-mer frequency, TF over GST control)	1.18 fold enrichment (6-mer frequency, TF over GST control)	1.32 fold enrichment (6-mer frequency, TF over GST control)	1.15 fold enrichment (6-mer frequency, TF over GST control)
TCGATG	1.04 fold enrichment (6-mer frequency, TF over GST control)	1.14 fold enrichment (6-mer frequency, TF over GST control)	1.12 fold enrichment (6-mer frequency, TF over GST control)	1.06 fold enrichment (6-mer frequency, TF over GST control)	1.11 fold enrichment (6-mer frequency, TF over GST control)	1.09 fold enrichment (6-mer frequency, TF over GST control)	1.17 fold enrichment (6-mer frequency, TF over GST control)	1.06 fold enrichment (6-mer frequency, TF over GST control)	–
